Test results reported in PubChem BioAssay (NCATS).
Records with an inconclusive call do not appear. Activity calls are given as the source filed them. Calls come from the whole dose curve; as a rule, active = well fitted inhibition curve with a large enough effect; inconclusive = small, poorly fitted or top-dose-only effect; inactive = flat fitted curve, though single readings scatter.

Columns and labels:
Assay in all cases: qHTS profiling for inhibitors of Plasmodium falciparum proliferation (AID 504749); note: nearly all actives have a fitted effect of over 60% in size
Settings in all cases: P. falciparum in erythrocytes, SYBR Green DNA, 72 h; series mostly up to 28.7 µM
[1] = test system: CP247
In short: (§1)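 Each compound contacts P. falciparum-infected red blood cells for 72 h at 37 C; lysis buffer (Tris, EDTA, saponin, Triton X, SYBR Green I) is added and fluorescence measured next morning; values normalized to controls.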

[2] = test system: CP250
In short: as §1

[3] = test system: CP252
In short: as §1

[4] = test system: CP256
In short: as §1

[5] = test system: CP260
In short: as §1

[6] = test system: CP262
In short: as §1

[7] = test system: CP265
In short: as §1

[8] = test system: CP266
In short: as §1

[9] = test system: CP268
In short: as §1

[10] = test system: CP269
In short: as §1

Measured: Potency
Potency is the fitted concentration of half-maximal effect.

COc1ccc([C@@H]2CNC(=O)C2)cc1OC1CCCC1
inactive: all assays above

CCCCCCCCCCCC(CC1OC(=O)C1CCCCCC)OC(=O)C(CC(C)C)NC=O (stereo not drawn)
inactive: [6] | [8]
active: [1] 398 nM | [2] 447 nM | [3] 794 nM | [4] 708 nM | [5] 794 nM | [7] 631 nM

Nc1nc2c(c(=O)[nH]1)N(C=O)[C@H](CNc1ccc(C(=O)N[C@@H](CCC(=O)O)C(=O)O)cc1)CN2
inactive: all assays above

OCC(O)C(O)C(O)CO (stereo not drawn)
inactive: all assays above

COc1ccc2c(c1OC)C(=O)OC2[C@H]1c2c(cc3c(c2OC)OCO3)CCN1C (stereo partly drawn)
inactive: all assays above

CCC(C(=O)O)C1CCC(C)C(C(C)C(O)C(C)C(=O)C(CC)C2OC3(C=CC(O)[C@@]4(CC[C@](C)(C5CC[C@@](O)(CC)C(C)O5)O4)O3)C(C)CC2C)O1 (stereo partly drawn)
active: [1] 891 nM | [2] 1120 nM | [3] 891 nM | [4] 2000 nM | [5] 631 nM | [6] 849 nM | [7] 1260 nM | [8] 1350 nM | [9] 1070 nM | [10] 675 nM

COc1cccc2c1C(=O)c1c(O)c3c(c(O)c1C2=O)C[C@@](O)(C(=O)CO)C[C@@H]3O[C@H]1C[C@H](N)[C@H](OC2CCCCO2)[C@H](C)O1 (stereo partly drawn)
inactive: [6]
active: [1] 3550 nM | [2] 2510 nM | [3] 11200 nM | [4] 8910 nM | [5] 2240 nM | [7] 8910 nM | [8] 7570 nM | [9] 8490 nM | [10] 5360 nM
